Lmaj promast: Leishmania major promastigote growth inhibition, primary screen; Leishmania major promastigotes, resazurin fluorescence viability; inhibition, % at 10 µM; hit rate 9% among 200,000; in the data active = inhibition above about 50%;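 also: promastigotes grown with compound for 44 hours at 28 °C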
WT yeast gro inh: growth inhibition of WT strain, primary screen, mitochondrial fusion inhibitor project, WT and mutant strains, chemical genetic; mitochondrial fusion phenotypic screen; inhibition, % at 10 µM; hit rate 2.1% among 190,000; AID 1362, 2008; in the data active = inhibition above about 58%; tested in S. cerevisiae
Insulin prom inh: inhibitors of insulin promoter-driven GFP, primary screen, imaging, TRM-6 cells (human fetal islet line), eGFP reporter, cell count | reporter expression induced with tamoxifen | inhibition, % at 2 µM | hit rate 0.9% among 130,000 | AID 1273, 2008;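 active = inhibition above the mean plus 3 SD, with well images judged a real hit on visual review, cut at about 60% in these data, passing the limit was not always enough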
ROMK primary: ROMK potassium channel modulators, primary screen, cell-based, thallium flux, MLSMR library. ATP-sensitive inward rectifier potassium channel 1 (Homo sapiens), P48048. Tet-inducible ROMK, thallium flux fluorescence; actives lie on both sides. B-score at 10 µM. hit rate 2% among 130,000. AID 1918, 2009;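 active = signal ratio slope over the read window, or its plate-corrected B-score, at least 3 SD from the plate mean, either direction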;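 also: B-score of the F/F0 ratio slope over 7 to 12 s after thallium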
Cl transport mod: KCC2 cotransporter modulators, thallium flux, primary screen, cell-based, HEK293 KCC2, FluoZin-2 fluorescence, MLSMR; Solute carrier family 12 member 5 (Homo sapiens), Q9H2X9; KCC2 cells, thallium flux FluoZin-2 fluorescence; B-score of Tl+ flux slope (higher = more flux/activation; lower = inhibition) at 10 µM; hit rate 2.2% among 190,000; AID 1456, 2008;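 active = thallium flux slope and its plate-corrected score both differing from the plate sample mean at a set confidence after two filtering rounds, in either direction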;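 also: slope of fluorescence scaled to starting intensity during 10 to 20 s after thallium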
Target sequence (Q9H2X9 whole entry, looked up): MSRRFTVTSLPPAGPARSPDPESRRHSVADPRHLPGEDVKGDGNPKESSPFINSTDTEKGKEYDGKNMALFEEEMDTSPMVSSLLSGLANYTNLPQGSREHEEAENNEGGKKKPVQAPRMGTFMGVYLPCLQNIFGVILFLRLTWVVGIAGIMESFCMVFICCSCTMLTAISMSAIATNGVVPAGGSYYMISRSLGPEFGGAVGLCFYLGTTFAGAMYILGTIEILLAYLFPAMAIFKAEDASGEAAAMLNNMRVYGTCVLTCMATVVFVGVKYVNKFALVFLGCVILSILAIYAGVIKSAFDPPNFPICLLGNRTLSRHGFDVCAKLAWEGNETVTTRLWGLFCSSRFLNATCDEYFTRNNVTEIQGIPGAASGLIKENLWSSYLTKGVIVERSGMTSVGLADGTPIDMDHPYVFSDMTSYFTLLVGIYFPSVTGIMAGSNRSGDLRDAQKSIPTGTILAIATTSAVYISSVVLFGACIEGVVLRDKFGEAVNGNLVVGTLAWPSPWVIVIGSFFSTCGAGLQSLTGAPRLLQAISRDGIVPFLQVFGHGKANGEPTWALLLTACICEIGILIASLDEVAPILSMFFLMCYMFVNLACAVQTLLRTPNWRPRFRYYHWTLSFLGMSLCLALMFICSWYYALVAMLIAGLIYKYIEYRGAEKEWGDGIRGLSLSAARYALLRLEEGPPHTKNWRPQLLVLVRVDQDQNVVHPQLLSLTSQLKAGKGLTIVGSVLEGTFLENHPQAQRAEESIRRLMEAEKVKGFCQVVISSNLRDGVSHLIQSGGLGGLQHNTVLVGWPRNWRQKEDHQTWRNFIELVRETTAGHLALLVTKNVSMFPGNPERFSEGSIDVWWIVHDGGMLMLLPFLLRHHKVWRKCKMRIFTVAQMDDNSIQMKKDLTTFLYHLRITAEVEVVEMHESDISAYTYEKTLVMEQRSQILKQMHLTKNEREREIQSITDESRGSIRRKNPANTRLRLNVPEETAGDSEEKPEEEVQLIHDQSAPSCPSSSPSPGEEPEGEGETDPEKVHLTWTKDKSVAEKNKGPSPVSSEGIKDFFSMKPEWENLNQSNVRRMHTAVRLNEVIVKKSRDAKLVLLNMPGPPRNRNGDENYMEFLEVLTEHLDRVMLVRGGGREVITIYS
Insulin prom up: insulin promoter activators in MIN6 cells, imaging, high-content screening, mouse beta cells. AID 1625, 2009. z-score at 5 µM. hit rate 0.3% among 190,000. MIN6 insulin promoter-GFP reporter; stronger effect = higher value;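 active = z-score above 3 at 5 µM with at least 500 cells counted in the well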
Starred values were filed as active, the others as inactive; ? = inconclusive; · = no result shown. Shown are actives, neighbours in structure and some others; about 12% of the full set was active somewhere.

SMILES | Lmaj promast | WT yeast gro inh | Insulin prom inh | ROMK primary | Cl transport mod | Insulin prom up
CCNS(=O)(=O)c1ccc(CCC(=O)Nc2ccc(C(=O)OC)cc2)cc1 | 5.9 | 4.5 | · | -1.3 | 0.812 | 1.67
Cc1ccccc1Oc1ccc(S(=O)(=O)NCCC(=O)O)cc1 | -1.7 | 10.6 | · | · | · | -0.33
COC(=O)CSc1cc(C)nc(NC(C)=O)n1 | -4.3 | 7.1 | 31.8 | · | · | -0.59
C/C(=N\NC(=O)CSCc1ccccc1Br)c1cccc([N+](=O)[O-])c1 | -7.8 | -10.3 | · | · | -1.35 | 0.08
O=C(/C=C/c1ccccc1)CC(O)(c1ccccc1)C(F)(F)C(F)F (stereo not drawn) | 100.3* | 54.5 | 30.6 | -0.357 | 0.0992 | -0.32
COC(=O)C1=C(C)N(c2ccc(C)c(C)c2)/C(=C/c2ccc(O)cc2)C1=O | 99.3* | 5.6 | · | 1.22 | 0.348 | -0.35
CC(C)(C)NC(=O)C1CCN(S(=O)(=O)c2ccc(Br)cc2)CC1 | -7.4 | 14.1 | 6.2 | 0.46 | 0.568 | -0.07
COc1ccc(CNC(=O)c2noc(C)c2[N+](=O)[O-])cc1 | -0.3 | 10.8 | -11.8 | 0.0175 | 0.468 | -0.25
O=C(/C=C/c1ccco1)OCc1nnc(-c2ccc(Cl)cc2)o1 | 3.6 | -0.2 | 35.7 | -0.0543 | 0.00016 | 0.31
Nc1ncnc(Sc2ccc(Cl)cc2)c1[N+](=O)[O-] | 66.6* | -22.1 | 50.0 | · | 0.031 | -0.25
Cc1ccc(Nc2nc(N/N=C\c3ccc4c(c3)OCO4)nc(N3CCOCC3)n2)cc1 | 54.0* | 36.2 | · | -1.29 | -0.239 | 0.23
Cc1c(C(=O)NCc2cccs2)oc2ccc(S(=O)(=O)N3CCOCC3)cc12 | -3.7 | 2.6 | 22.6 | -1.61 | 0.779 | -0.19
CCOC(=O)c1sc(Nc2nc3c(F)cccc3s2)cc1C | 78.1* | 2.1 | 48.0 | 0.0568 | 1.14 | 1.32
Cc1ccc(-c2[nH]c(-c3ccc(Cl)cc3)nc2SCC(=O)NCC2CCCO2)cc1 (stereo not drawn) | 69.7* | 21.5 | 41.5 | 0.61 | 0.539 | -1.2
N#CCSc1nnc2ccc3ccccc3n12 | 2.2 | 1.3 | -56.2 | · | · | 0.23
O=C(O)C1=C[C@@H](C2CCCCC2)C[C@@H](OCCCCO)O1 | -2.3 | 3.9 | · | · | 0.35 | 0.51
COCCCNC(=O)c1oc2ccc(S(=O)(=O)N(C)C3CCCCC3)cc2c1C | 97.4* | -5.7 | 28.6 | 0.00486 | · | -0.18
CCOC(=O)c1c(NC(=O)Cn2cnc([N+](=O)[O-])n2)sc2c1CCC(C)C2 (stereo not drawn) | 97.9* | -8.4 | 26.7 | · | · | 0.05
Cc1cccc(CN2CCN(C(c3ccccc3)c3ccc(Cl)cc3)CC2)c1 (stereo not drawn) | 63.2* | 65.8* | 13.6 | · | 0.402 | ·
CCOC(=O)C1(Cc2ccccc2)CCN(CC2CC=CCC2)CC1 (stereo not drawn) | 79.7* | -5.4 | 6.2 | 0.143 | 0.0103 | -0.81
COC(=O)Cc1cc(=O)[nH]c(/N=C(\N)Nc2ccc(C)cc2C)n1 | -0.1 | -10.4 | 0.0 | 0.764 | 0.316 | 0.81
Cc1occc1-c1nnc(SCC(=O)N2CCCc3ccccc32)n1Cc1ccco1 | 74.3* | -1.7 | · | -0.132 | · | 0.79
Clc1cc2c(nn1)Nc1ccccc1S2 | · | · | · | · | -0.00955 | 0.02
CCOc1ccccc1Oc1c(C)oc2c(CN3CCN(C)CC3)c(O)ccc2c1=O | 75.3* | 47.1 | 21.4 | -0.716 | · | -0.4
Cc1cc(C)c2nc(NNC(=O)c3ccc(S(=O)(=O)N4CCCCC4)cc3)sc2c1 | 89.1* | 4.2 | 17.1 | -0.827 | -0.063 | -2.34
c1ccc(COCCN2CCN(CCOCc3ccccc3)CC2)cc1 | 95.2* | 9.8 | -43.3 | -0.795 | -0.822 | 0.05
COC(=O)C1=NN(C(=O)c2ccc(Cl)cc2)C(O)(c2ccccc2)C1 (stereo not drawn) | -11.2 | 12.4 | · | · | 17.3* | 0.37
CC1CCN(CCCn2c(=S)[nH]c3ccccc3c2=O)CC1 | 99.8* | 8.5 | -31.4 | · | 0.594 | 0.33
Cc1nc2ccccc2c(=O)n1NC(=O)c1ccccc1[N+](=O)[O-] | -3.6 | -5.6 | ? | 0.351 | 0.265 | 0.17

High-throughput results (PubChem)
